Compounds with a hit are over-represented: about 3.3% of the library has one in this group of screens.
Efflux pump mplx – blocks antifungal efflux pumps in multiplex yeast assay; S. cerevisiae Candida pump triplex, Nile Red efflux; inhibition, % at 10 µM; 0.44% of 330,000 active;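 active means plate passing quality check with inhibition over a set limit, or well fluorescence over plate mean plus 4 SD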;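 further: Nile Red retained in pooled yeast measured as flow cytometry median fluorescence; 0% = buffer negative control and 100% = Enniatin B positive control; higher means more Nile Red kept so more efflux inhibition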
Calb FLC – C. albicans growth modulation with fluconazole; growth inhibition, % (concentration not given with the values); AID 1979; 0.57% of 300,000 active; C. albicans CaCi-2 (fluconazole-resistant clinical isolate) + fluconazole, Alamar Blue growth, 48 h;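 active means growth inhibition above about 58% in most replicates, limit read from the data, passing the limit was not always enough; inconclusive means exactly half the replicates above a set limit; inactive means most replicates below a set limit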;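 further: all wells also contain fluconazole at 8 µg/ml as a sub-toxic cotreatment; 0% = median of DMSO wells and 100% = median of geldanamycin control wells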
PHOSPHO1 block – blocks human PHOSPHO1 phosphatase activity. Q8TCT1. recombinant PHOSPHO1, absorbance phosphatase assay. inhibition, % at 13.3 µM. 1.1% of 290,000 active; in the data active means inhibition above about 60%
Cl transport mod – KCC2 (human) Cl- transport modulation | AID 1456 | KCC2 cells, thallium flux FluoZin-2 fluorescence | 2.2% of 190,000 active | B-score of Tl+ flux slope (higher = more flux/activation; lower = inhibition) at 10 µM;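 active means thallium flux slope and its plate-corrected score both differing from the plate sample mean at a set confidence after two filtering rounds, in either direction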;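 further: slope of fluorescence scaled to starting intensity during 10 to 20 s after thallium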
Target sequence (Q9H2X9 whole entry, looked up): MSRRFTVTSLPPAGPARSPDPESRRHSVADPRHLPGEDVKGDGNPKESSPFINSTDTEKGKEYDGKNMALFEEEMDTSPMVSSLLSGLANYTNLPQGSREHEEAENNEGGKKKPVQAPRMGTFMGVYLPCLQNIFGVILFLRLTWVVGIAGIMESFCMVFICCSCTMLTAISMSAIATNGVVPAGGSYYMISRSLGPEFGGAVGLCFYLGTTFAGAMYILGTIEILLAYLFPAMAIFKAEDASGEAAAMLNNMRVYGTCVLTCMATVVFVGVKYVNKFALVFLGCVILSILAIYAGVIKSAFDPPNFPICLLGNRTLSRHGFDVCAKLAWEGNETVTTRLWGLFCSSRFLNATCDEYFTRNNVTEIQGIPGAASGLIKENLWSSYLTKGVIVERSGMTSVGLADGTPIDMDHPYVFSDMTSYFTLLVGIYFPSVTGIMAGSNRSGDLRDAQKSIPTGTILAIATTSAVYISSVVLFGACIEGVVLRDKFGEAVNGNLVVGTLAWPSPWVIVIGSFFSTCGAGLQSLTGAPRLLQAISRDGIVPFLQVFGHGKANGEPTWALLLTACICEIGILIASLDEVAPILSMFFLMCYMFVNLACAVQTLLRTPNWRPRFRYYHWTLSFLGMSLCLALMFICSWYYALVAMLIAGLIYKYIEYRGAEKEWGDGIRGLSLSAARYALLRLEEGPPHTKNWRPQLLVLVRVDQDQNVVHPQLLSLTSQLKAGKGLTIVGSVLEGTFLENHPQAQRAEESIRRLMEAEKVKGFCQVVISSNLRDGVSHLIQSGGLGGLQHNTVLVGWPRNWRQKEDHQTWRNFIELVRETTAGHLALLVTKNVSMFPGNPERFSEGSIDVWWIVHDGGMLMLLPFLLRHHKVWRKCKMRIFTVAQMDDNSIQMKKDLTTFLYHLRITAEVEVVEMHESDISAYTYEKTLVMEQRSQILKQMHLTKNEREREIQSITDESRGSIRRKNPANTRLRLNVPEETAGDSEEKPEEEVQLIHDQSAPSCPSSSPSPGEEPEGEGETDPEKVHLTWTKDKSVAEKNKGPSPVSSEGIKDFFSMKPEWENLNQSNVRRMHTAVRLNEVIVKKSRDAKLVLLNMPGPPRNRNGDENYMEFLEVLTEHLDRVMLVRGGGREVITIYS
H9c2 protect – myocardial damage modulation in H9c2 cells. protection from H2O2 cell death, % at 20 µM. AID 588492. H9c2 cardiomyocytes, H2O2 injury protection, ATPLite, 2 h. 0.63% of 360,000 active;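 active means compounds giving at least 50% protection of heart cells from peroxide-induced death in the single-dose screen, raw or plate-pattern-corrected value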;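 further: 0% = DMSO wells with peroxide and 100% = DMSO wells without peroxide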
KCC2 secondary – confirmation of human KCC2 transport modulators; shares compounds with Cl transport mod; HEK293-KCC2, thallium flux, FluoZin2 fluorescence; active compounds read high; normalised thallium flux (F/F0 slope) at 10 µM; 15% of 3,700 active; AID 1713;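 active means thallium flux slope above the same plate's solvent-only control mean plus 3 SD; inconclusive means the two replicate wells disagree; inactive means no significant difference from solvent-only control wells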
KCC2 bumet counter – bumetanide-insensitive thallium flux in KCC2 cells with ouabain, counter-screen. shares compounds with Cl transport mod. HEK293-KCC2 + bumetanide/ouabain, thallium flux FluoZin2; active compounds read high. normalized thallium flux at 10 µM. 49% of 3,700 active. AID 1714;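 active means thallium entry rate above the same plate's blocked-transporter control wells by more than 3 SD; inconclusive means the two repeat wells disagree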;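 further: raw slope of fluorescence over initial fluorescence between 10 and 20 s after thallium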
KCC2 sec2 – KCC2 (human) modulation, second secondary assay | shares compounds with Cl transport mod | HEK293-KCC2, thallium flux FluoZin2 fluorescence; actives lie on both sides; F/F0 rise rate, 10–20 s post-thallium | normalized thallium flux at 10 µM | AID 1715 | 23% of 3,700 active;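 active means thallium flux slope more than 3 SD above or below the plate's solvent-only control mean, mostly below; inconclusive means the two repeat wells disagreed; inactive means no significant shift from solvent-only controls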;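 further: raw slope with 0.1% DMSO as baseline and bumetanide as block control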
HEK293 Tl flux – acts in parental HEK cells, KCC2 counter-screen | shares compounds with Cl transport mod | HEK293 parental cells, thallium flux FluoZin2, ouabain; baseline-ratio fluorescence slope, 10–20 s after thallium | thallium flux rate (normalised fluorescence) at 10 µM | 46% of 3,700 active | AID 1716;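 active means thallium flux rate significantly above the same plate's solvent-only control wells, beyond their mean plus 3 SD; inconclusive means the two replicate wells gave conflicting results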
KCC2 ouabain – modulates human KCC2 on retest with ouabain; shares compounds with Cl transport mod; HEK293-KCC2, thallium flux FluoZin2 fluorescence; bidirectional: low = inhibitor, high = activator; raw Tl+ flux slope (below DMSO = inhibition, above = activation) at 10 µM; 48% of 3,700 active; AID 1717;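 active means thallium flux slope beyond 3 SD from same-plate DMSO control mean in most replicates, usually higher, sometimes lower; inconclusive means repeat tests gave conflicting results; inactive means no significant difference from controls in most replicates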;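 further: slope of initial-normalized fluorescence between seconds 10 and 20 after thallium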
HEK293 Tl flux2 – parental HEK flux effect, counter-screen 2. thallium flux slope at 10 µM. 33% of 3,700 active. HEK293 parental, thallium flux FluoZin-2 fluorescence slope. shares compounds with Cl transport mod;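 active means thallium flux slope above the same plate's solvent-control mean plus 3 SD in both duplicate wells; inconclusive means duplicate wells that disagreed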;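 further: run without ouabain in cells lacking the KCC2 cotransporter; slope of fluorescence scaled to its starting value between 10 and 20 s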
Starred values were filed as active, the others as inactive; i = inactive; ? = inconclusive; . = not tested or not shown.

SMILES | Efflux pump mplx | Calb FLC | PHOSPHO1 block | Cl transport mod | H9c2 protect | KCC2 secondary | KCC2 bumet counter | KCC2 sec2 | HEK293 Tl flux | KCC2 ouabain | HEK293 Tl flux2
O=C(CN1CCN(Cc2ccccc2)CC1)Nc1ccc(Cl)cc1 | 0 | 0 | 27 | . | -6 | . | . | . | . | . | .
Cc1ccc(NC(=O)NC(=O)CN2C(=O)NC3(CCCCCCC3)C2=O)c(C)c1 | 0 | -4 | -7 | -5.5* | 6 | 0.0099 | 0.0074 | 0.035 | 0.0047 | 0.02 | 0.012
O=[N+]([O-])c1ccc(Sc2cccc3cccnc23)c([N+](=O)[O-])c1 | 0 | -10 | 87* | . | -8 | 0.015* | 0.053* | 0.035 | ? | 0.035* | 0.013
Cc1c(Cl)cccc1NC(=O)CSc1nc2ncc(Cl)cc2[nH]1 | 0 | 3 | 16 | . | -14 | . | . | . | . | . | .
S=C(N/N=C/c1cccc2ccccc12)Nc1cccc(Cl)c1 | 0 | -6 | 3 | 3.4* | 2 | 0.0089 | 0.0069 | 0.029 | 0.012* | 0.029* | 0.01
CC1CC(C)CN(S(=O)(=O)c2ccc3c(c2)oc(=O)n3CC(=O)NCCCOC(C)C)C1 (centres undefined) | 0 | 2 | 2 | . | -1 | . | . | . | . | . | .
O=C(CN1C(=O)C2CCCCC2C1=O)Nc1nc(-c2ccccn2)cs1 (centres undefined) | 0 | -2 | 71* | . | 9 | 0.0062 | 0.007* | 0.032 | 0.0075 | 0.02 | 0.011
CC1=C(C(=O)N2CCOCC2)CC(CC(=O)NC2CC2)C(=O)N1Cc1ccc(F)cc1 (centres undefined) | . | . | . | . | 0 | . | . | . | . | . | .
Cc1ccc(-n2nnnc2SCC(=O)NC2CCCc3ccccc32)cc1 (centres undefined) | 0 | 35 | 0 | -4.6* | -2 | 0.0068 | 0.0033* | 0.026* | ? | 0.014* | 0.0095
COc1ccccc1CNC(=O)C1CCN(Cc2nc(-c3cccc(Cl)c3)oc2C)CC1 | 0 | 14 | 4 | -1.2 | 3 | . | . | . | . | . | .
CCN(CC)S(=O)(=O)c1cccc(-c2nnc(SC(C)C(=O)NCCC3=CCCCC3)o2)c1 (centres undefined) | 0 | 6 | . | -2.4* | -6 | 0.0091 | 0.0047 | 0.034 | 0.0069 | 0.018 | 0.01
Cc1cccc(N=Nc2c(C)[nH]n(C(N)=S)c2=O)c1C | 0 | 105* | 44 | 5.8* | . | 0.0065 | 0.0093* | 0.03 | 0.0098* | 0.02 | ?
O=C(Cn1c2ccc(F)cc2c2nc3n(c(=O)c21)CCS3)Nc1ccccc1C(F)(F)F | 0 | 1 | 8 | -0.056 | 1 | . | . | . | . | . | .
CCOc1cc(N2CCOCC2)c(OCC)cc1NCC(=O)N1CCN(Cc2ccccc2)CC1 | 0 | 13 | 38 | -0.2 | 4 | . | . | . | . | . | .
Cc1cc(C(=O)NC(Cc2ccccc2)C(=O)O)c(C)o1 (centres undefined) | 0 | 9 | 28 | -0.11 | 1 | . | . | . | . | . | .
Cc1ccc(-c2nc(=S)c3c(n2CC2CCCO2)CC(C)(C)OC3)cc1 (centres undefined) | 0 | ? | 13 | . | 13 | . | . | . | . | . | .
COc1ccc(N(CC(=O)NCCSc2ccc(C)cc2)S(=O)(=O)c2ccccc2)c(OC)c1 | 0 | 9 | 11 | . | 36 | . | . | . | . | . | .
O=C(NNC(=O)c1cc(-c2ccccc2)nn1-c1ccccc1)c1ccccc1 | 1 | -16 | 9 | 29* | 20 | 0.0059 | 0.1* | 0.067* | 0.067* | 0.076* | 0.063*
O=C(O)c1cccc(N=NN2CCOCC2)c1 | 0 | 16 | -3 | 1.6 | 0 | . | . | . | . | . | .
CCCN1C(=O)/C(=C/c2ccc(N3CCCC3)c(C)c2)NC1=S | 0 | 1 | -50 | i | -14 | . | . | . | . | . | .
N#Cc1nc(Cc2cccc3ccccc23)oc1NCCCN1CCOCC1 | 0 | -12 | 7 | -5.6* | 1 | ? | 0.0054 | 0.03 | 0.0067 | 0.014* | 0.011*
O=C(Nc1ccc(S(=O)(=O)NCc2ccccc2)cc1)c1ccccc1[N+](=O)[O-] | 0 | -1 | -7 | -6.6* | -8 | 0.0058 | 0.0052 | 0.025* | 0.0081 | ? | 0.011
COc1ccc2ccccc2c1/C=N/NC(=S)Nc1cc(S(=O)(=O)N2CCOCC2)ccc1N1CCOCC1 | 0 | -13 | 5 | 0.055 | 0 | . | . | . | . | . | .
CC(=O)n1cc([C@@H]2C=C(C(=O)N3CCN(C)CC3)O[C@H](OCc3ccc(CO)cc3)C2)c2ccccc21 | 0 | 2 | . | . | 5 | . | . | . | . | . | .
CCn1c(SCC(=O)N(Cc2ccccc2)C2CCS(=O)(=O)C2)nc2ccccc2c1=O (centres undefined) | 0 | 19 | 63* | . | 4 | 0.0075 | 0.012* | 0.03 | 0.011* | ? | 0.013*
SMILES | Efflux pump mplx | Calb FLC | PHOSPHO1 block | Cl transport mod | H9c2 protect | KCC2 secondary | KCC2 bumet counter | KCC2 sec2 | HEK293 Tl flux | KCC2 ouabain | HEK293 Tl flux2
CC(C)[C@H](NC(=O)c1ccc([N+](=O)[O-])cc1Cl)C(=O)N1CCN(C/C=C/c2ccccc2)CC1 | 0 | . | . | . | -2 | . | . | . | . | . | .
Cc1onc(-c2ccccc2)c1C(=O)NNC(=S)NC(=O)/C=C/c1cccs1 | 0 | -10 | -24 | 6.7* | 22 | 0.0067 | 0.027* | ? | 0.016* | 0.03* | 0.018*
O=C(COc1ccc(Cl)cc1Cl)NNC(=S)NC(=O)c1ccco1 | 0 | 66 | 3 | 70* | 19 | 0.03* | 0.12* | 0.036 | ? | 0.076* | 0.03*
O=C1CC(c2ccccc2Cl)c2c(sc3c(=O)[nH]c(CCl)nc23)N1 (centres undefined) | 0 | -3 | -8 | -0.21 | . | . | . | . | . | . | .
CC(Oc1cccnc1[N+](=O)[O-])C(=O)N1CCc2ccccc21 (centres undefined) | 0 | . | . | . | 3 | . | . | . | . | . | .
S=c1[nH]nc(Nc2cccc(Cl)c2)s1 | 1 | -1 | 80* | -5.8* | 8 | 0.0061 | 0.0051 | 0.02* | 0.0082 | ? | 0.012
CC(=O)Nc1nc(-c2cccs2)cs1 | 0 | 3 | 2 | 0.16 | 3 | . | . | . | . | . | .
Oc1c(Br)cc(Br)cc1/C=N/NC(=S)N[C@H]1CC2C=CC1C2 (some centres undefined) | 0 | -8 | 3 | 4.8* | 34 | 0.0079 | 0.014* | 0.03 | 0.01* | ? | 0.0094
COc1cc(/C=C(\C#N)c2ccccn2)ccc1OCc1ccccc1 | 0 | 17 | 2 | -1.5 | 1 | . | . | . | . | . | .
Cc1c(Cl)cccc1NC(=S)N=Nc1c(O)n(CN2CCOCC2)c2ccccc12 | 29* | . | -3 | 48* | 17 | 0.016* | 0.052* | 0.032 | 0.038* | 0.056* | 0.013*
O=C(Cc1cccc(NC(=O)C2CCN(S(=O)(=O)c3cccc([N+](=O)[O-])c3)CC2)c1)Nc1cccc(C(=O)N2CCOCC2)c1 | . | . | . | . | 31 | . | . | . | . | . | .
c1ccc2sc(SN3CCOCC3)nc2c1 | 0 | 2 | 66* | 2.8* | -7 | 0.0077 | 0.013* | 0.027 | 0.011* | 0.021 | ?

From PubChem
